# The list is not random: actives were taken first. Their share in the collection is about 0.49%.
# EPAC2 antag: EPAC2 (human) antagonism; Q8WZA2; EPAC2 GEF exchange of Rap1B-BODIPY-GDP, fluorescence; Potency, µM (doses to about 114 µM), for the others: at the highest dose activity, negative = inhibition, hits mostly inhibitors; 360,000 tested, 0.18% active; AID 720708; also: % is scaled to controls: 0 for no effect and ±100 for the full control effect; nearly all actives have a fitted effect of over 45% in size
# EPAC2 ag: agonists of human EPAC2 (RAPGEF4); Q8WZA2; EPAC2 activation, biochemical qHTS; response scale: 100% = 6.5 mM cAMP response; Potency, µM (titrated, usually from 154 µM), inactives show at the top dose activation, most hits filed as activators; 360,000 tested, 0.079% active; also: nearly all actives have a fitted effect of over 50% in size
#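 Compounds were added across a concentration range to EPAC2 (100 nM), RAP1B-BODIPY-GDP (250 nM) and GDP (50 uM). After 5 min at room temperature, fluorescence was recorded at 5-min intervals for 30 min.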
# EPAC1 antag: blocks human EPAC1 exchange factor | EPAC1 GEF assay, Rap1b-BODIPY-GDP exchange fluorescence | AID 720709 | Potency, µM (titrated, usually from 115 µM), inactives show at the top dose activity change, negative = inhibition, actives largely listed as inhibitors | O95398 | 360,000 tested, 0.14% active;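 also: plate controls were vehicle for no effect and positive control for full effect; nearly all actives have a fitted effect of over 50% in size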
# EPAC1 ag: EPAC1 (human) agonism | Potency, µM (titrated, usually from 154 µM), for inactives: at the highest dose activation, actives largely listed as activators | O95398 | 360,000 tested, 0.073% active | EPAC1 agonist qHTS, biochemical assay; response scale: 100% = response to 6.5 mM cAMP; also: nearly all actives have a fitted effect of over 60% in size
#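 Compounds were pinned as a concentration titration into mixtures of EPAC1 (100 nM), BODIPY-GDP-loaded Rap1B (250 nM) and GDP (50 uM). After 5 min at room temperature, fluorescence was followed for 30 min; activity was scaled to 6.5 mM cAMP.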
# USP1-UAF1 inh: inhibitors of human USP1/UAF1 deubiquitinase. 390,000 tested, 0.23% active. Potency, µM (doses to about 57.1 µM), inactives show top-dose activity change, negative = inhibition, most hits filed as inhibitors. recombinant USP1/UAF1, Ub-Rhodamine cleavage fluorescence. O94782; also: % is scaled to controls: 0 for no effect and ±100 for the full control effect; nearly all actives have a fitted effect of over 60% in size
# Target sequence (O94782 whole entry, looked up): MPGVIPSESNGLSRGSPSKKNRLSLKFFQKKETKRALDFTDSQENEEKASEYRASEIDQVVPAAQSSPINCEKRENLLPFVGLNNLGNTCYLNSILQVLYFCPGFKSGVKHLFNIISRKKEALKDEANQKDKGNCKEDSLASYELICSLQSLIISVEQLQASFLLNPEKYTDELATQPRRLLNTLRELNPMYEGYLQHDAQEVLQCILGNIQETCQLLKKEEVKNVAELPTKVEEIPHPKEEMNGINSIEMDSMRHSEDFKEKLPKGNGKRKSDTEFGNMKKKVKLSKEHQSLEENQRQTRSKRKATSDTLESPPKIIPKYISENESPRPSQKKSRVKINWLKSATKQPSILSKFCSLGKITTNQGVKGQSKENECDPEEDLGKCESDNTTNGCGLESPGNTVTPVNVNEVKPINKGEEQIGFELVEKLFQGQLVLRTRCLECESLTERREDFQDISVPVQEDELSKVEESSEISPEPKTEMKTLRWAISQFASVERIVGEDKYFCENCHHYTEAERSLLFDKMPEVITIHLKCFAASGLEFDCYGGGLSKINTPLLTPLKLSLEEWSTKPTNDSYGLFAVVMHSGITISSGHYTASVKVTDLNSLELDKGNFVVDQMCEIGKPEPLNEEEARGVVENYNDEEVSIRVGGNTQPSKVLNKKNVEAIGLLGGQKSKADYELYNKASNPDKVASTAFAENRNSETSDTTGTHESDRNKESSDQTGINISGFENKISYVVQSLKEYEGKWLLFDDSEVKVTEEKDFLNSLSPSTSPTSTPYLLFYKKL
#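 High-throughput fluorogenic screen: 1nM USP1/UAF1 complex, Ub-Rho substrate 150nM final, 50mM HEPES pH 7.8 with 0.5mM EDTA, 0.1 mg/ml BSA, 1mM TCEP and 0.01% Tween-20.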
# Numbers without * were called inactive; ? = inconclusive; . = no result given. Calls follow the shape of the dose curve; as a rule, active = well fitted curve in the direction sought with a large enough effect; inconclusive = small, poorly fitted or top-dose-only effect, or another doubt; inactive = no such curve, though single readings can be large; an effect the other way counts as inactive or inconclusive. Potency is read from the fitted curve at half-maximal effect.
SMILES,EPAC2 antag,EPAC2 ag,EPAC1 antag,EPAC1 ag,USP1-UAF1 inh
O=C(C[C@H]1C=C[C@H](NC(=O)Nc2ccccc2F)[C@@H](CO)O1)NCc1ccc(-c2ccccc2)cc1,?,2.7%,4.7%,-1.4%,.
CCOC(=O)c1cc(CC)sc1/N=C/C1C(=O)NC(=S)NC1=O,200.5%,89.1µM*,4.5%,-1.8%,?
CC(C)OCCCNC(=O)c1c(N)n(CC2CCCO2)c2nc3ccccc3nc12 (stereo not drawn),?,2.7%,?,5.8%,28.2µM*
CC1CCCN(c2ccc(C(=O)N3CCC4(CC3)OCCO4)cc2[N+](=O)[O-])C1 (stereo not drawn),5.3%,1.6%,10.5%,-7.5%,-17.6%
COc1ccc(/C=C2/C(=O)N(Cc3ccco3)C(=O)N(C(C)C)C2=O)cc1,40.5%,-9.5%,31.6µM*,-4.7%,?
CC(C)[C@@]1(NC(=O)[C@@H]2C[C@@H]3c4cccc5[nH]cc(c45)C[C@H]3N(C)C2)O[C@@]2(O)[C@@H]3CCCN3C(=O)[C@H](Cc3ccccc3)N2C1=O,4.7%,0.7%,-1.9%,-22.7%,-25.0%
CCOc1cc(-c2c(C#N)c(=O)[nH]c3c2c(C)nn3-c2ccc(F)cc2)ccc1O,-3.7%,-15.0%,?,-3.1%,-7.3%
CCCCn1c(N)c(C(=O)OCC2CCCO2)c2nc3ccccc3nc21 (stereo not drawn),7.8%,-6.3%,5.4%,2.9%,-26.2%
COc1cccc(NP(=O)(Oc2ccc(Cl)cc2)Oc2ccc(Cl)cc2)c1,-6.7%,-0.6%,-22.6%,2.9%,-21.7%
Oc1c(Cl)c(Cl)c(Cl)c(Cl)c1Cl,10µM*,-5.4%,-22.2%,-32.4%,-20.2%
CCCCn1c(NS(=O)(=O)c2ccc(C)cc2)c(C(=O)OCC)c2nc3ccccc3nc21,-9.2%,-8.3%,?,112µM*,?
CC(C)CCOP(=O)(c1ccc(N(C)C)cc1)C(O)c1c(Cl)cccc1Cl (stereo not drawn),?,2.9%,?,-3.4%,-2.5%
COC(=O)c1nc(-c2ccc3c(n2)C(=O)C(N)=C(OC)C3=O)c(N)c(-c2ccc(OC)c(OC)c2O)c1C,-16.3%,-2.2%,-23.5%,8.8%,7.08µM*
Cc1ccc(-c2[nH]c(=S)[nH]c(=O)c2C#N)cc1,-9.9%,4.9%,?,6.3%,0.0%
CCCCn1c(N)c(C(=O)OCCOC)c2nc3ccccc3nc21,4.6%,18.4%,-0.7%,9.6%,-3.4%
COc1ccc(-n2c(O)c(/C=C/C=Nc3ccccc3)c(=O)[nH]c2=O)cc1,54.1%,?,25.5%,100µM*,31.6µM*
CCOC(=O)C1CCCN(c2ccc([N+](=O)[O-])c3nonc23)C1 (stereo not drawn),117.8%,100µM*,78.6%,89.1µM*,25.1µM*
CC(C)C[C@H]1C(=O)N2CCCC2[C@]2(O)O[C@](NC(=O)[C@@H]3C=C4c5cccc6[nH]cc(c56)CC4N(C)C3)(C(C)C)C(=O)N12 (stereo partly drawn),6.1%,0.0%,-4.6%,-27.6%,12.6µM*
CCCCCn1c(N)c(C(=O)NCCN2CCOCC2)c2nc3ccccc3nc21,-3.5%,-11.5%,-12.7%,7.2%,-24.6%
CN1Cc2c(c(C#N)c(N)n(C)c2=S)CC1(C)C,24.5%,?,41.2%,?,28.2µM*
CCS(=O)(=O)N1CCN(C2CCC(C)CC2)CC1 (stereo not drawn),1.1%,10.6%,9.8%,21.6%,?
C[C@H]1COC(=O)[C@@H](Cc2ccc(F)cc2)CC/C=C/C[C@H](CC(=O)N(CCO)Cc2ccccc2)C(=O)N1,11.7%,7.1%,2.0%,-4.6%,-16.8%
CCOc1ccc(CN(CCc2ccc3c(c2)OCO3)Cc2cc(OC)ccc2O)cc1,.,.,.,.,-14.7%
CCOC(=O)c1c(N)n(Cc2ccco2)c2nc3ccccc3nc12,9.4%,2.5%,1.9%,2.3%,-25.2%
O=c1[nH]c(=O)n(-c2ccccc2)c(O)c1/C=C/C=Nc1ccccc1,54.4%,-0.4%,37.3%,?,?
SMILES,EPAC2 antag,EPAC2 ag,EPAC1 antag,EPAC1 ag,USP1-UAF1 inh
CC(C)N1C(=O)/C(=C/C=C/c2ccco2)C(=O)N(Cc2ccco2)C1=O,-2.2%,9.1%,?,4.3%,-3.6%
Cc1cc(C(C#N)c2ccc(Cl)cc2)c(Cl)cc1NC(=O)c1cc(I)cc(I)c1O (stereo not drawn),50.1µM*,-10.8%,?,-15.8%,?
CCOC(=O)c1cc(CC)sc1/N=C/c1c(O)[nH]c(=S)[nH]c1=O,30.9%,63.1µM*,-14.7%,6.3%,?
CCOP(=S)(OCC)Oc1cc(C)nc(C(C)C)n1,22.4µM*,-10.5%,-4.8%,12.1%,-21.0%
COc1ccccc1NC(=O)Oc1cccc(OC(=O)c2ccccc2)c1,4.3%,12.8%,4.4%,11.4%,?
O=C1NC(=O)N(Cc2ccco2)C(=O)/C1=C/c1ccc(-c2cccc([N+](=O)[O-])c2)o1,-26.7%,-0.4%,50.1µM*,3.6%,?
Cc1cc(C)cc(N2C(=O)/C(=C\c3ccc(N4CCN(C)CC4)o3)C(=O)NC2=S)c1,-6.5%,28.2%,23.9%,?,31.6µM*
CC(C)[C@H]1C(=O)N2CCC[C@H]2[C@]2(O)O[C@](NC(=O)[C@@H]3C=C4c5cccc6[nH]cc(c56)C[C@H]4N(C)C3)(C(C)C)C(=O)N12,7.7%,10.8%,?,-14.4%,22.4µM*
COCCCn1c(N)c(C(=O)NCCC(C)C)c2nc3ccccc3nc21,?,-3.1%,50.1µM*,23.1%,22.4µM*
COC1C(C)OC(OC2CC(C)(O)Cc3cc4c(c(O)c32)C(=O)c2c(O)cc3c(c2C4=O)OC2OC3(C)C(O)C(N(C)C)C2O)C(OC)C1(C)OC (stereo not drawn),9.8%,11.7%,130.4%,100µM*,?
O=[N+]([O-])c1cccc(NP(=O)(Oc2ccccc2)Oc2ccccc2)c1,25.1µM*,11.5%,0.2%,11.7%,-13.0%
CCCCNC(=O)c1c(N)n(Cc2ccc3c(c2)OCO3)c2nc3ccccc3nc12,0.5%,9.7%,-29.2%,8.2%,28.2µM*
CCCNC(=O)c1c(N)n(CC2CCCO2)c2nc3ccccc3nc12 (stereo not drawn),-6.1%,3.3%,-20.6%,-3.1%,?
CCCCn1c(NC(=O)c2ccco2)c(C(=O)OCC)c2nc3ccccc3nc21,9.1%,4.7%,?,6.9%,25.1µM*
C[C@@H]1C(=O)O[C@H]2CC34[C@H]5C[C@@H](C(C)(C)C)[C@]36[C@@H](OC(=O)[C@@H]6O)O[C@@]4(C(=O)O5)[C@]21O (stereo partly drawn),-13.7%,15.3%,-2.5%,3.6%,9.3%
CCOC(=O)c1c(/N=C/C2C(=O)NC(=O)NC2=O)sc2c1CCC2,-20.3%,8.8%,-16.9%,-12.3%,-10.4%

# Compound activity from PubChem BioAssay.
